From the supplement of paper PMC9254222
The full ranking holds about 1,100 compounds; the median of “Renilla luciferase signal (cell health) relative to plate median” is about 0.97, and the highest 2% start at about 1.6. The full list was thinned out, with the highest values kept by preference.

System: HEK293T (UBE3A T485A transfected, BAR Wnt reporter)
Test: Renilla luciferase signal (cell health) relative to plate median (fold (linear ratio)); higher = higher Renilla signal
Settings: 24 h
Summary of the method: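 Chemicals were robotically dosed at 0.01–100 uM for 24 h onto HEK293T cells, starting four hours after transfection with a BAR firefly luciferase Wnt reporter, TK-Renilla and an expression plasmid. The cells had been plated at 4500 cells/well in DMEM with 10% FBS at 37°C and 5% CO2. Following a Dual-Glo luciferase readout, the firefly/Renilla ratio served as the Wnt activity measure and raw Renilla as the cell health measure, both median-centred on each plate. Each value is the mean of four biological replicates.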

| Structure (SMILES) | Renilla luciferase signal (concentration: 0.01 uM) | Renilla luciferase signal (concentration: 0.1 uM) | Renilla luciferase signal (concentration: 1 uM) | Renilla luciferase signal (concentration: 10 uM) | Renilla luciferase signal (concentration: 100 uM) |
| --- | --- | --- | --- | --- | --- |
| CCOP(=S)(OCC)SCSP(=S)(OCC)OCC [Ethion] | – | 0.929 | 0.935 | 0.973 | 1.13 |
| CCC(C)(C)c1ccc(O)cc1 [4-(2-Methylbutan-2-yl)phenol] | – | 0.874 | 0.809 | 0.795 | 0.442 |
| CC(C)(C)c1cc(C(C)(C)C)c(O)c(C(C)(C)C)c1 [2,4,6-Tris(tert-butyl)phenol] | – | 0.951 | 1.04 | 1.18 | 1.73 |
| CC(C)(C)OOC(C)(C)C [Di-tert-butyl peroxide] | – | 1.07 | 0.922 | 1.09 | 1.12 |
| CNC(=O)ON=CC(C)(C)SC [Aldicarb] | 1.1 | 0.924 | 0.97 | 0.918 | 1.72 |
| COC(=O)NS(=O)(=O)c1ccc(N)cc1 [Asulam] | 1.08 | 1.11 | 0.923 | 0.97 | 2 |
| Cc1ccccc1[N+](=O)[O-] [2-Nitrotoluene] | – | 1.24 | 1.08 | 1.14 | 1.33 |
| Cc1ccccc1N [2-Methylaniline] | – | 1.15 | 1.29 | 1.25 | 1.25 |
| C#CC(C)(C)NC(=O)c1cc(Cl)cc(Cl)c1 [Propyzamide] | 1.38 | 1.2 | 1.12 | 1.09 | 1.72 |
| Cc1cc(O)ccc1Cl [4-Chloro-3-methylphenol] | – | 0.999 | 1.09 | 0.977 | 1.06 |
| O=C(N[C@H](c1ccccc1)[C@@H]1CN2CCC1CC2)c1c(Cl)ccc(C(F)(F)F)c1Cl | – | 0.771 | 0.687 | 0.344 | 0.143 |
| CC1=NNC(=O)N(/N=C/c2cccnc2)C1 [Pymetrozine] | 0.89 | 0.911 | 0.966 | 0.97 | 1.45 |
| CCNc1nc(Cl)nc(NC(C)(C)C)n1 [Terbutylazine] | – | 0.934 | 1.02 | 0.978 | 0.981 |
| C1CC2OC2CC1C1CO1 (stereo not given) [4-Vinyl-1-cyclohexene dioxide] | – | 0.978 | 0.971 | 0.856 | 0.459 |
| CC12CC1(C)C(=O)N(c1cc(Cl)cc(Cl)c1)C2=O (stereo not given) [Procymidone] | – | 0.813 | 1.07 | 1.07 | 1.27 |
| CC(c1ccc(O)cc1)(c1ccc(O)cc1)c1ccc(O)cc1 [4,4',4"-Ethane-1,1,1-triyltriphenol] | – | 0.468 | 0.58 | 0.509 | 0.0116 |
| c1nc[nH]n1 [1H-1,2,4-Triazole] | – | 0.873 | 0.956 | 0.885 | 1.12 |
| CN(C)NC(=O)CCC(=O)O [Daminozide] | 0.728 | 0.735 | 0.928 | 0.807 | 1.39 |
| O=[N+]([O-])c1ccc(Oc2ccc(Cl)cc2Cl)cc1 [Nitrofen] | – | 1.06 | 1.17 | 1.05 | 1.69 |
| CCOC(=O)C(Cl)Cc1cc(-n2nc(C)n(C(F)F)c2=O)c(F)cc1Cl (stereo not drawn) [Carfentrazone-ethyl] | 0.995 | 1.11 | 0.895 | 0.956 | 1.9 |
| COc1cc(-c2ccc(N)c(OC)c2)ccc1N [3,3'-Dimethoxybenzidine] | – | 0.89 | 0.92 | 0.684 | 0.388 |

| Structure (SMILES) | Renilla luciferase signal (concentration: 0.01 uM) | Renilla luciferase signal (concentration: 0.1 uM) | Renilla luciferase signal (concentration: 1 uM) | Renilla luciferase signal (concentration: 10 uM) | Renilla luciferase signal (concentration: 100 uM) |
| --- | --- | --- | --- | --- | --- |
| C[N+]1(C)CCCCC1.[Cl-] [Mepiquat chloride] | 1.1 | 1.08 | 1.06 | 1.02 | 1.31 |
| COC(=O)c1ccccc1N [Methyl 2-aminobenzoate] | – | 1.09 | 1.07 | 1.11 | 1.51 |
| CCCN(CCC)c1c([N+](=O)[O-])cc(C(F)(F)F)cc1[N+](=O)[O-] [Trifluralin] | 1.09 | 1.16 | 1.12 | 1.13 | 1.59 |
| Oc1cccc2cccnc12 [8-Hydroxyquinoline] | – | 0.779 | 0.797 | 0.764 | 0.0228 |
| CC(C)(C)C(=O)C(Oc1ccc(Cl)cc1)n1cncn1 (stereo not given) [Triadimefon] | 1.42 | 0.867 | 0.961 | 1.05 | 0.777 |
| CC(C)COC(=O)c1ccccc1C(=O)OCC(C)C [Diisobutyl phthalate] | – | 0.825 | 0.827 | 0.867 | 1.01 |
| C=CC(=O)OCCCCCC(C)C [Isooctyl acrylate] | – | 0.895 | 0.841 | 0.931 | 1.07 |
| CCCCOC(=O)[C@@H](C)Oc1ccc(Oc2ccc(C#N)cc2F)cc1 [Cyhalofop-butyl] | 1.03 | 1.04 | 0.889 | 1.03 | 0.226 |
| CN(C)c1nc(=O)n(C2CCCCC2)c(=O)n1C [Hexazinone] | 0.842 | 0.839 | 0.85 | 0.916 | 1.2 |
| CC(C)N(C(=O)SCC(Cl)=C(Cl)Cl)C(C)C [Tri-allate] | 1.05 | 1.11 | 1.06 | 1.06 | 1.76 |
| CC(C)(C)C(O)C(Oc1ccc(Cl)cc1)n1cncn1 (stereo not given) [Triadimenol] | 1.01 | 0.885 | 0.844 | 0.906 | 0.699 |
| Cc1c(F)c(F)c(COC(=O)C2C(/C=C(\Cl)C(F)(F)F)C2(C)C)c(F)c1F (stereo not given) [Tefluthrin] | 0.953 | 0.885 | 1.03 | 0.886 | 1.47 |
| CNC(=O)Oc1cccc2c1OC(C)(C)C2 [Carbofuran] | – | 1.05 | 1.01 | 0.953 | 0.523 |
| O=C(NC(=O)c1cc(F)c(F)cc1Cl)Nc1cc(F)ccc1N1CCC(C(=O)O)CC1 | – | 0.8 | 0.813 | 0.797 | 0.641 |
| Cc1ccn2nc(S(=O)(=O)Nc3c(F)cccc3F)nc2n1 [Flumetsulam] | 0.963 | 1.07 | 0.959 | 1.07 | 1.67 |
| CNC(=O)N(C)c1nnc(C(C)(C)C)s1 [Tebuthiuron] | 1.19 | 0.795 | 1.02 | 0.738 | 1.26 |
| O=C(O)C1(c2ccc3c(c2)OC[C@H](Cc2ccc(-c4ccccc4)cc2)[C@H]3O)CCCC1 | – | 0.875 | 0.823 | 0.781 | 0.0901 |
| Cc1ccc(N)cc1 [4-Methylaniline] | – | 0.71 | 0.873 | 0.684 | 0.856 |
| O=C(Nc1ccccc1)Nc1cnns1 [Thidiazuron] | 1.1 | 1.07 | 1 | 0.921 | 0.135 |
| O=C(O)C(F)(F)C(F)(F)C(F)(F)C(F)(F)C(F)(F)C(F)(F)C(F)(F)C(F)(F)C(F)(F)C(F)(F)F [Perfluoroundecanoic acid] | – | 0.861 | 0.837 | 0.868 | 0.248 |
| CS/C(C)=N/OC(=O)N(C)SN(C)C(=O)O/N=C(\C)SC [Thiodicarb] | 1 | 0.646 | 0.895 | 0.91 | 0.0128 |

| Structure (SMILES) | Renilla luciferase signal (concentration: 0.01 uM) | Renilla luciferase signal (concentration: 0.1 uM) | Renilla luciferase signal (concentration: 1 uM) | Renilla luciferase signal (concentration: 10 uM) | Renilla luciferase signal (concentration: 100 uM) |
| --- | --- | --- | --- | --- | --- |
| CN(C)C(=O)Nc1cccc(C(F)(F)F)c1 [Fluometuron] | 1.01 | 0.858 | 0.955 | 0.915 | 1.74 |
| CC(Oc1cccc(Cl)c1)C(=O)O (stereo not given) [Cloprop] | 0.924 | 0.701 | 0.814 | 1.01 | 2.51 |
| CCc1cnc(C2=NC(C)(C(C)C)C(=O)N2)c(C(=O)O)c1 (stereo not given) [Imazethapyr] | 1.11 | 0.962 | 0.96 | 0.991 | 1.58 |
| COc1nn(CSP(=S)(OC)OC)c(=O)s1 [Methidathion] | 0.805 | 0.65 | 0.845 | 0.715 | 0.562 |
| CCN(CC)N=O [N-Nitrosodiethylamine] | – | 1.02 | 0.957 | 1.07 | 1.08 |
| C1=Cc2cccc3cccc1c23 [Acenaphthylene] | – | 0.739 | 0.666 | 0.684 | 0.683 |
| CCOP(=S)(OCC)Oc1ccc2c(C)c(Cl)c(=O)oc2c1 [Coumaphos] | 1.01 | 1.11 | 1 | 1.04 | 0.717 |
| CCOP(=S)(Oc1cnc(C(C)(C)C)nc1)OC(C)C (stereo not given) [Tebupirimfos] | 1.07 | 1.22 | 1.16 | 1.08 | 1.4 |
| C#CCN1C(=O)COc2cc(F)c(N3C(=O)C4=C(CCCC4)C3=O)cc21 [Flumioxazin] | 1.13 | 1.14 | 0.954 | 1.11 | 0.949 |
| CNc1cnn(-c2cccc(C(F)(F)F)c2)c(=O)c1Cl [Norflurazon] | 1.06 | 0.78 | 0.77 | 0.879 | 1.28 |
| COc1cc2c(c(OC)c1OC)-c1ccc(OC)c(=O)cc1[C@@H](NC(C)=O)CC2 [Colchicine] | – | 0.0537 | 0.036 | 0.0452 | 0.0414 |
| O=C(O)C(Cl)(Cl)Cl [Trichloroacetic acid] | – | 0.932 | 1.09 | 1.11 | 1.35 |
| CS(=O)(=O)c1ccc(C(=O)C2C(=O)CCCC2=O)c([N+](=O)[O-])c1 [Mesotrione] | 0.834 | 0.808 | 0.956 | 1.03 | 1.39 |
| C[C@]12CCC(=O)C[C@@H]1CC[C@@H]1[C@@H]2CC[C@]2(C)[C@@H](O)CC[C@@H]12 [5alpha-Dihydrotestosterone] | – | 0.867 | 0.848 | 1 | 2.06 |
| CCCOC/C(=N\c1ccc(Cl)cc1C(F)(F)F)n1ccnc1 [Triflumizole] | 0.984 | 0.937 | 0.992 | 0.929 | 1.45 |
| CCCCOC(=O)c1ccccc1C(=O)O [Monobutyl phthalate] | 0.968 | 0.862 | 0.73 | 1.21 | 2.17 |
| CCOP(=S)(OCC)Oc1ccc([N+](=O)[O-])cc1 [Parathion] | 1.03 | 1.13 | 1.04 | 1.11 | 1.36 |
| Cc1ccc(N=C=O)cc1N=C=O [Toluene-2,4-diisocyanate] | – | 0.891 | 0.94 | 1.08 | 0.677 |
| CCCOc1nn(C(=O)[N-]S(=O)(=O)c2ccccc2C(=O)OC)c(=O)n1C.[Na+] [Propoxycarbazone-sodium] | 1.17 | 1.21 | 1.03 | 0.975 | 1.2 |
